Laboratory results taken from PubChem BioAssay AID2227 (Johns Hopkins Ion Channel Center, 2009).
Out of some 310,000 compounds screened, about 1,300 (0.42%) were called active.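 Rule for the calls: active = B-score of calcium response area above 5 SD of library B-scores, with initial fluorescence ratio within 5 SD of library; inactive = the rest.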 Shown is part of a subset that was picked to be rich in actives.

What follows are compounds tested against Short transient receptor potential channel 4 (Mus musculus) (UniProt Q9QUQ5) (assay: TRPC4 channel potentiators under submaximal DAMGO – cell-based, mouse TRPC4beta, HEK293 mu-opioid, Fluo-4 calcium, primary screen (AID 2227;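 for B-score: B-score of integrated fluorescence ratio over time as area under calcium response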)). Conditions: DAMGO EC20, Fluo-4 Ca2+ flux, at 10 µM; stronger effect = higher value.
Short transient receptor potential channel 4 (Mus musculus), sequence (Q9QUQ5 whole entry, looked up): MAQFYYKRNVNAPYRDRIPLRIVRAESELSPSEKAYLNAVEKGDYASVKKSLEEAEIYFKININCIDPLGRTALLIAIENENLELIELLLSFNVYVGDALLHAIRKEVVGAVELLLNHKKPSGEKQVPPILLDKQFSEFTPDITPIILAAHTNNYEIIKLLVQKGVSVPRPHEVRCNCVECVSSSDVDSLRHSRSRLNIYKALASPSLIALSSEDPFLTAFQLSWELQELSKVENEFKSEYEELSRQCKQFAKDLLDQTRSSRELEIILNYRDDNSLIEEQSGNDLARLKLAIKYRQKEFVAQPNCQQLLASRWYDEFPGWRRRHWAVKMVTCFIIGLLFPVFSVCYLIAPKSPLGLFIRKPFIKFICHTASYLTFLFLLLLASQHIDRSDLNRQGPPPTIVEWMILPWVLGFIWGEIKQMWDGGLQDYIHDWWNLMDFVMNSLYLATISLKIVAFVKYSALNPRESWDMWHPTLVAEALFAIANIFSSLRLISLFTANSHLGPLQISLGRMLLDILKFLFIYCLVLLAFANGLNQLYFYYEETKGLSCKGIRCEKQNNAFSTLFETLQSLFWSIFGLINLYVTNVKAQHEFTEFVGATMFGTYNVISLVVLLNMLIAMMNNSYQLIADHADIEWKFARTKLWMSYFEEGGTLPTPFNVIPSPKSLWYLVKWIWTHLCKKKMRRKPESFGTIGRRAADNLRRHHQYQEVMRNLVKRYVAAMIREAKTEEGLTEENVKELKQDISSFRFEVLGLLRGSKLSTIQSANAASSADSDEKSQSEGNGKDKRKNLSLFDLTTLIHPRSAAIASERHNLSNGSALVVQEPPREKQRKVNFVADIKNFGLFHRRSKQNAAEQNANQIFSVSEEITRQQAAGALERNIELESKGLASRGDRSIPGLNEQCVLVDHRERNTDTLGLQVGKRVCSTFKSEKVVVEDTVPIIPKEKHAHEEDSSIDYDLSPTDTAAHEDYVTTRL

SMILES | B-score
COC(=O)c1cc(C(=O)OCC(=O)Nc2cc(C)on2)cc([N+](=O)[O-])c1 | inactive
COc1cc(S(=O)(=O)Nc2ncn[nH]2)ccc1Cl | inactive
O=C(NCc1cccc(Cl)c1)C1CCC(=O)N(C2CC2)C1 (stereo not given) | inactive
C(=N\n1cnnc1)/c1cccnc1 | inactive
CCOc1ccc(N2C(=O)/C(=C/c3ccc(C)o3)N(C)C2=S)cc1 | inactive
OC(CNCC1CCCO1)Cn1c2ccc(Br)cc2c2cc(Br)ccc21 (stereo not given) | 17 (active)
c1ccc(Cc2ccc(OCCn3ccnc3)cc2)cc1 | inactive
O=C(CSc1ccc(-c2ccc(Br)cc2)nn1)NCC1CCCO1 (stereo not given) | inactive
Cc1ccc(S(=O)(=O)N2CCN(C(=O)Cc3sc(C)nc3-c3ccc(F)cc3)CC2)c(C)c1 | inactive
CC(C)Oc1ccc(CC(=O)NNC(=S)Nc2ccc(Br)cc2)cc1 | inactive
CCC(C)Sc1nc2c(cnn2-c2ccc(F)cc2)c(=O)[nH]1 (stereo not given) | inactive
O=C(NNC(=O)C1C2CCC(C2)C1C(=O)O)c1ccc(Cl)cc1 (stereo not given) | inactive
CSc1nnc(C2CCCN(CC(=O)Nc3ccccc3N3CCOCC3)C2)n1C(C)C (stereo not given) | inactive
CCOc1ccc(Br)cc1S(=O)(=O)Nc1ccc(C(=O)OC(C)C(=O)N(C)c2ccccc2)cc1 (stereo not given) | inactive
CC(=O)Nc1ccc(S(=O)(=O)N2CCN(CCCOc3cc(C)ccc3C)CC2)cc1 | 32 (active)
CCn1c2ccccc2c2cc(NC(=O)COC(=O)c3cc(S(=O)(=O)N4CCCCC4)ccc3Cl)ccc21 | inactive
CCCCn1c(N)c(N(CC(C)C)C(=O)c2cccc(S(=O)(=O)N3CC(C)OC(C)C3)c2)c(=O)[nH]c1=O (stereo not given) | inactive
O=C(c1ccc(F)cc1)c1c[nH]c(C(=O)NCc2cccnc2)c1 | inactive
Cc1ccc(C)c(OCCC(=O)Nc2cccc(S(=O)(=O)N3CCCC3)c2)c1 | inactive
COc1cc(NC(=O)NCC2CCN(Cc3ccc(C)cc3)CC2)cc(OC)c1OC | inactive
CN(C)CCn1c(=S)[nH]c2ccc(Cl)cc2c1=O | 14 (active)
Cc1cc(-n2nc(C)cc2C)n2nc(C)c(-c3ccccc3)c2n1 | inactive
Clc1ccc(CN2CCN(/N=C/c3cccnc3)CC2)cc1 | 12 (active)
N=c1c2c3c(sc2ncn1N)CCCC3 | inactive
Cc1ccc(/C=N/NC(=S)NC2CCCCC2)o1 | 35 (active)
CCC(C)(C)NC(=O)c1cc([N+](=O)[O-])ccc1N1CCCCC1 | inactive
C#CCCCc1nc2ccccc2c(=O)n1N | inactive
Cc1c(C(=O)NCCN2C(=O)S/C(=C\c3cccs3)C2=O)cccc1[N+](=O)[O-] | inactive

SMILES | B-score
COc1ccc(-c2nnn(CC(=O)N(CCO)C(C(=O)NC3CCCC3)c3ccc(F)cc3)n2)cc1 (stereo not given) | inactive
CC[C@@H](C)[C@H](NC(=O)CCc1c(C)c2cc3c4c(oc3c(C)c2oc1=O)CCCC4)C(=O)O | inactive
Cc1ccc(-c2nnn(CC(=O)N(Cc3ccco3)C(C(=O)NC(C)(C)C)c3ccncc3)n2)o1 (stereo not given) | inactive
O=C1C(=O)N(CCN2CCOCC2)C(c2cccc(Cl)c2)/C1=C(/O)c1ccc2c(c1)OCO2 (stereo not given) | inactive
O=C(NCc1ccccc1)c1ccc(S(=O)(=O)Nc2cccc(C(F)(F)F)c2)cc1 | 17 (active)
CCc1nc2oc3ccccc3c(=O)c2c(=O)n1Cc1ccc(OC)cc1 | inactive
Cc1ccc(C(=O)NCCc2nnc(SCC(=O)Nc3cccc(C(=O)O)c3)n2C)cc1 | inactive
O=C(c1ccco1)N1CCN(C(=O)C2CCCN(S(=O)(=O)c3cccc4nsnc34)C2)CC1 (stereo not given) | inactive
C/C(=N\N1CCN(Cc2ccc(C)cc2)CC1)c1ccco1 | inactive
COc1ccc(N2CCN(S(=O)(=O)CCNC(=O)C34CC5CC(CC(C5)C3)C4)CC2)cc1 | inactive
Cc1cc(/C=N/n2cnnc2)c(C)n1-c1ccc2ncccc2c1 | inactive
O=C(Nc1nnc(SCc2c(Cl)cccc2Cl)s1)c1cccc([N+](=O)[O-])c1 | inactive
COc1cc2c(C(=O)N3CCN(C)CC3)c(CSc3ccccc3)n(C)c2cc1Br | 18 (active)
CN1CCC(=O)N([C@H](CO)Cc2ccccc2)CC1 | inactive
Cc1ccccc1OC/C(O)=C(\C#N)c1nc2ccccc2[nH]1 | inactive
CCn1cc(C(=O)N2CC=C(c3ccccc3)CC2)c(=O)c2ccc(C)nc21 | inactive
Cc1cccc(NC(=O)c2cccc(S(=O)(=O)N3CCCC3)c2)n1 | inactive
NC(=O)CSc1nnc(NC(=O)c2ccc3ccccc3c2)s1 | inactive
CN(C)CCCNC(=O)/C=C/c1ccc(OCc2c(F)cccc2Cl)cc1 | 16 (active)
Cc1ccccc1CC1(CO)CCCN(Cc2ccc3c(c2)OCCO3)C1 (stereo not given) | inactive
O=c1c2ccccc2oc2nc3n(c(=O)c12)CCCS3 | inactive
CN(C)c1ccc(/C=C2\NC(=S)N(Cc3ccccc3)C2=O)cc1 | 14 (active)
CCCC(C)c1nnc(NC(=O)C2CC(=O)N(c3ccc(OCC)cc3)C2)s1 (stereo not given) | inactive
COc1ccc(C)cc1NC(=S)N1CCOCC1 | inactive
Cc1ccc(/C=N/NC(=S)Nc2cccc(S(=O)(=O)N(C)C)c2)o1 | inactive
C=C(C)COc1ccc(-c2ncncc2-c2ccc(OC)cc2)c(O)c1 | inactive
CC1CC(C)CN(CCOc2cccc3ccccc23)C1 (stereo not given) | 11 (active)
